Laboratory results as given in the supplement of paper PMC6992640.
± gives the standard deviation of the averaged measurements.

Experiments:
Assay in all cases: cell viability (% of vehicle); higher = less cytotoxic
Conditions in all cases: 10 µM; 72 h
HCI01 = tested on: HCI01 (cells of a triple-negative basal-like breast cancer xenograft)
HCI03 = tested on: HCI03 (cells of an ER-positive luminal breast cancer xenograft)
HCI09 = tested on: HCI09 (cells of a triple-negative luminal androgen receptor type breast cancer xenograft)
HCI11 = tested on: HCI11 (cells of an ER-positive luminal breast cancer xenograft)
UCD52 = tested on: UCD52 (cells of a triple-negative basal-like breast cancer xenograft)
WHIM2 = tested on: WHIM2 (cells of a triple-negative basal-like breast cancer xenograft)
WHIM30 = tested on: WHIM30 (cells of a triple-negative basal-like breast cancer xenograft)
HCI13 = tested on: HCI13 (cells of an ER-positive luminal breast cancer xenograft)
HCI16 = tested on: HCI16 (cells of a triple-negative basal-like breast cancer xenograft)
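Also: PDX cells carrying CMV promoter-driven luciferase, viability read as total photon flux per second by IVIS imaging following D-luciferin, vehicle control 0.1% DMSO.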

Row | Structure (SMILES) | cell viability (HCI01) | cell viability (HCI03) | cell viability (HCI09) | cell viability (HCI11) | cell viability (UCD52) | cell viability (WHIM2) | cell viability (WHIM30) | cell viability (HCI13) | cell viability (HCI16)
1 | CC1CC2C(C(O)CC3(C)C2CCC3(O)C(=O)CO)C2(C)C=CC(=O)C=C12 (stereo unspecified) [Methylprednisolone] | 145 ± 24 | 156 | 123 ± 34 | 136 | 154 ± 11 | 119 ± 8.1 | 194 ± 12 |  | 
2 | CC1(C)O[C@@H]2C[C@H]3[C@@H]4CCC5=CC(=O)C=C[C@]5(C)[C@@]4(F)[C@@H](O)C[C@]3(C)[C@]2(C(=O)CO)O1 [Triamcinolone Acetonide] | 147.2 ± 1.3 | 171 | 183 ± 20 | 111 | 198 ± 18 | 89.1 ± 12 |  |  | 
3 | Nc1nc2[nH][nH]nc-2c(=O)n1 [Azaguanine-8] | 158 ± 48 | 146 | 137 ± 21 |  | 102 ± 55 | 96.01 ± 0.31 | 119 ± 14 | 150 ± 9.1 | 
4 | CC1(C)O[C@@H]2C[C@H]3[C@@H]4CCC5=CC(=O)C=C[C@]5(C)[C@H]4[C@@H](O)C[C@]3(C)[C@]2(C(=O)CO)O1 [Desonide] | 84.8 ± 63 | 176 | 117 ± 43 | 125 | 144 ± 8.6 | 96.1 ± 15 | 127 ± 17 |  | 
5 | CC12C=CC(=O)C=C1CCC1C3CC(O)C(O)(C(=O)CO)C3(C)CC(O)C12F (stereo unspecified) [Triamcinolone] | 117 ± 18 | 176 | 112.2 ± 0.86 | 130 | 121 ± 8.9 | 121 ± 18 | 185 ± 5.1 |  | 
6 | CCCCC(=O)OC1(C(=O)CO)C(C)CC2C3CCC4=CC(=O)C=CC4(C)C3(F)C(O)CC21C (stereo unspecified) [Betamethasone Valerate] | 120 ± 12 | 169 | 148 ± 34 | 124 | 161 ± 9.9 | 88.9 ± 29 | 194 ± 17 |  | 
7 | CC(=O)OCC(=O)C1(O)CCC2C3CCC4=CC(=O)C=CC4(C)C3C(O)CC21C (stereo unspecified) [Prednisolone Acetate] | 119 ± 47 | 185 | 134 ± 37 | 123 | 152.4 ± 0.65 | 97.2 ± 1.2 | 182 ± 22 |  | 
8 | CC12CCC(=O)C=C1CCC1C2C(O)CC2(C)C1CCC2(O)C(=O)CO (stereo unspecified) [Hydrocortisone] | 103 ± 13 | 126 | 132 ± 57 | 113 | 124 ± 4.5 | 95.6 ± 4.8 | 198 ± 13 |  | 
9 | CC(=O)OCC(=O)C1(O)C(C)CC2C3CCC4=CC(=O)C=CC4(C)C3(F)C(O)CC21C (stereo unspecified) [Dexamethasone acetate] | 114 ± 33 | 160 | 131 ± 45 | 138 | 149 ± 10 | 119 ± 43 | 149 ± 22 |  | 
10 | CC(C)[N+]1(C)C2CCC1CC(OC(=O)C(CO)c1ccccc1)C2.[Br-] (stereo unspecified) [Ipratropium Bromide] | 138 ± 45 | 151 | 158 ± 79 | 108 | 148 ± 5.2 | 103 ± 15 | 180 ± 23 |  | 
11 | NCCC(O)(P(=O)(O)O)P(=O)(O)O [Pamidronate] | 167 ± 8.5 | 112 | 56 ± 19 | 144 | 137 ± 19 |  | 143.9 ± 0.96 |  | 
12 | CCC(=O)OC1(C(=O)SCF)C(C)CC2C3CC(F)C4=CC(=O)C=CC4(C)C3(F)C(O)CC21C (stereo unspecified) [Fluticasone propionate] | 76.7 ± 52 | 166 | 128 ± 33 | 133 | 128 ± 14 | 102 ± 44 |  |  | 
13 | CCc1c2c(nc3ccc(OC(=O)N4CCC(N5CCCCC5)CC4)cc13)-c1cc3c(c(=O)n1C2)COC(=O)C3(O)CC (stereo unspecified) [Irinotecan] | 110 ± 6 | 133 | 174 ± 80 |  | 107 ± 6.1 | 67.4 ± 6.7 | 113 ± 8.8 | 121 ± 2.2 | 140
14 | CC1(C)O[C@@H]2C[C@H]3[C@@H]4CCC5=CC(=O)CC[C@]5(C)[C@@]4(F)[C@@H](O)C[C@]3(C)[C@]2(C(=O)CCl)O1 [Halcinonide] | 123 ± 21 | 144 | 146 ± 72 | 133 | 168 ± 24 | 105 ± 1.8 | 177 ± 4.2 |  | 
15 | CC(C)n1c(C=CC(O)CC(O)CC(=O)[O-])c(-c2ccc(F)cc2)c2ccccc21.[Na+] (stereo unspecified) [Fluvastatin Sodium] | 91.3 ± 15 | 135 | 61.2 ± 11 |  | 54.9 ± 4.7 | 59.6 ± 0.62 | 113 ± 11 |  | 135
16 | CC1CC2C3CCC4=CC(=O)C=CC4(C)C3(Cl)C(O)CC2(C)C1(OC(=O)c1ccco1)C(=O)CCl (stereo unspecified) [Mometasone furoate] | 94.8 ± 29 | 151 | 118 ± 30 | 115 | 139.5 ± 0.18 | 83.5 ± 7.3 |  |  | 
17 | CCC1OC(=O)C(C)C(OC2CC(C)(OC)C(O)C(C)O2)C(C)C(OC2OC(C)CC(N(C)C)C2O)C(C)(O)CC(C)CN(C)C(C)C(O)C1(C)O (stereo unspecified) [Azithromycin] | 145 ± 30 | 137 | 116 ± 5.9 | 121 | 105 ± 26 | 114.9 ± 1.1 | 119 ± 24 |  | 124
18 | O=c1c(-n2ccnn2)c[nH]n1-c1cc(N2CCOCC2)ncn1 [Molidustat (BAY85-3934)] | 142 ± 4.8 | 121 | 27.2 ± 1.8 | 121 | 163 ± 3.5 | 104 ± 7.3 |  |  | 
19 | Cc1ccc(C)c(OCCCC(C)(C)C(=O)O)c1 [Gemfibrozil] | 99.9 ± 25 | 118 | 131 ± 54 | 112 | 124 ± 17 | 98.3 ± 12 |  |  | 
20 | CC(C)c1c(C(=O)Nc2ccccc2)c(-c2ccccc2)c(-c2ccc(F)cc2)n1CCC(O)CC(O)CC(=O)[O-].CC(C)c1c(C(=O)Nc2ccccc2)c(-c2ccccc2)c(-c2ccc(F)cc2)n1CCC(O)CC(O)CC(=O)[O-].[Ca+2] (stereo unspecified) [Atorvastatin Calcium] | 89.2 ± 4.2 | 138 | 89.2 ± 26 |  | 47.7 ± 2.3 | 43.7 ± 10 | 158 ± 5.3 | 95.72 ± 0.31 | 140
21 | CO[C@@]1(NC(=O)[C@H](C(=O)[O-])c2ccc(O)cc2)C(=O)N2C(C(=O)[O-])=C(CSc3nnnn3C)CO[C@@H]21.[Na+].[Na+] [Moxalactam (sodium salt)] | 116 ± 30 | 120 | 108 ± 3.6 | 66.4 | 144 ± 7 | 92.8 ± 6.9 | 126 ± 2.9 |  | 148
22 | OCC1OC(Oc2cc(O)cc(C=Cc3ccc(O)cc3)c2)C(O)C(O)C1O (stereo unspecified) [Polydatin] | 155 ± 18 |  | 113 ± 15 | 142 |  | 109 ± 35 |  | 99.9 ± 1.1 | 195
23 | Nc1ccccc1NC(=O)c1ccc(CNc2nccc(-c3cccnc3)n2)cc1 [Mocetinostat (MGCD0103, MG0103)] |  | 87 | 78.4 ± 73 | 5.73 |  | 109 ± 13 |  | 150 ± 160 | 
